In paper PMC9911399, “Two distinct binding modes provide the RNA-binding protein RbFox with extraordinary sequence specificity”:
Numbering of substitutions follows the chain as printed; changes in the protein carry UniProt numbers. The full ranking holds about 16,000 sequences; the median of “ka relative to ugcaugu” is about 0.0091, and the highest 2% start at about 0.032. Only a selection was taken, and the highest values are over-represented in it overall.

T1: RBFOX1 RRM (Homo sapiens, UniProt Q9NWB1 109-208)
T1 sequence: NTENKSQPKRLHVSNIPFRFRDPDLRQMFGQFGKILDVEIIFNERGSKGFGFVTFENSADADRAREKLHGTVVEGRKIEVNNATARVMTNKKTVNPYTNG

B1: CUGGACU (DNA:RNA)
RNA: GGGAGACCGGAAUUCAGAUUGUCCCUGGACUUUAAAUCCCGUCGUAGCCACCA
DNA 1: CAATCTGAATTCCGGTCTCCC
DNA 2: TGGTGGCTACGACGGGATT
B2: AUUAGUU (DNA:RNA)
RNA: B1 RNA with C25A, G27U, G28A, A29G, C30U
DNA 1: CAATCTGAATTCCGGTCTCCC
DNA 2: TGGTGGCTACGACGGGATT
B3: UACCGUC (DNA:RNA)
RNA: GGGAGACCGGAAUUCAGAUUGUCCUACCGUCUUAAAUCCCGUCGUAGCCACCA
DNA 1: CAATCTGAATTCCGGTCTCCC
DNA 2: TGGTGGCTACGACGGGATT
B4: ACUAUCA (DNA:RNA)
RNA: B1 RNA with C25A, U26C, G27U, G28A, A29U, U31A
DNA 1: CAATCTGAATTCCGGTCTCCC
DNA 2: TGGTGGCTACGACGGGATT
B5: UGGGUGG (DNA:RNA)
RNA: B1 RNA with C25U, U26G, A29U, C30G, U31G
DNA 1: CAATCTGAATTCCGGTCTCCC
DNA 2: TGGTGGCTACGACGGGATT
B6: GUCGUUC (DNA:RNA)
RNA: B3 RNA with U25G, A26U, C28G, G29U
DNA 1: CAATCTGAATTCCGGTCTCCC
DNA 2: TGGTGGCTACGACGGGATT
B7: UUGUCCC (DNA:RNA)
RNA: B1 RNA with C25U, G28U, A29C, U31C
DNA 1: CAATCTGAATTCCGGTCTCCC
DNA 2: TGGTGGCTACGACGGGATT
B8: UUGUGUG (DNA:RNA)
RNA: B3 RNA with A26U, C27G, C28U, C31G
DNA 1: CAATCTGAATTCCGGTCTCCC
DNA 2: TGGTGGCTACGACGGGATT
B9: GUGUGCG (DNA:RNA)
RNA: B1 RNA with C25G, G28U, A29G, U31G
DNA 1: CAATCTGAATTCCGGTCTCCC
DNA 2: TGGTGGCTACGACGGGATT
B10: UUGCGUC (DNA:RNA)
RNA: B3 RNA with A26U, C27G
DNA 1: CAATCTGAATTCCGGTCTCCC
DNA 2: TGGTGGCTACGACGGGATT
B11: GUGCGUG (DNA:RNA)
RNA: B3 RNA with U25G, A26U, C27G, C31G
DNA 1: CAATCTGAATTCCGGTCTCCC
DNA 2: TGGTGGCTACGACGGGATT
B12: CUUGUCC (DNA:RNA)
RNA: B1 RNA with G27U, A29U, U31C
DNA 1: CAATCTGAATTCCGGTCTCCC
DNA 2: TGGTGGCTACGACGGGATT
B13: CCGUGCG (DNA:RNA)
RNA: B1 RNA with U26C, G28U, A29G, U31G
DNA 1: CAATCTGAATTCCGGTCTCCC
DNA 2: TGGTGGCTACGACGGGATT
B14: UUGGGGG (DNA:RNA)
RNA: B1 RNA with C25U, A29G, C30G, U31G
DNA 1: CAATCTGAATTCCGGTCTCCC
DNA 2: TGGTGGCTACGACGGGATT
B15: UUGCGUG (DNA:RNA)
RNA: B3 RNA with A26U, C27G, C31G
DNA 1: CAATCTGAATTCCGGTCTCCC
DNA 2: TGGTGGCTACGACGGGATT
B16: CGUGUCC (DNA:RNA)
RNA: B1 RNA with U26G, G27U, A29U, U31C
DNA 1: CAATCTGAATTCCGGTCTCCC
DNA 2: TGGTGGCTACGACGGGATT
B17: UUGGGUG (DNA:RNA)
RNA: B1 RNA with C25U, A29G, C30U, U31G
DNA 1: CAATCTGAATTCCGGTCTCCC
DNA 2: TGGTGGCTACGACGGGATT
B18: UUGGGAA (DNA:RNA)
RNA: B1 RNA with C25U, A29G, C30A, U31A
DNA 1: CAATCTGAATTCCGGTCTCCC
DNA 2: TGGTGGCTACGACGGGATT
B19: UCUCAAU (DNA:RNA)
RNA: B1 RNA with C25U, U26C, G27U, G28C, C30A
DNA 1: CAATCTGAATTCCGGTCTCCC
DNA 2: TGGTGGCTACGACGGGATT
B20: CGUCACC (DNA:RNA)
RNA: B1 RNA with U26G, G27U, G28C, U31C
DNA 1: CAATCTGAATTCCGGTCTCCC
DNA 2: TGGTGGCTACGACGGGATT
B21: GACAUGU (DNA:RNA)
RNA: B3 RNA with U25G, C28A, G29U, U30G, C31U
DNA 1: CAATCTGAATTCCGGTCTCCC
DNA 2: TGGTGGCTACGACGGGATT
B22: GACACAU (DNA:RNA)
RNA: B3 RNA with U25G, C28A, G29C, U30A, C31U
DNA 1: CAATCTGAATTCCGGTCTCCC
DNA 2: TGGTGGCTACGACGGGATT
B23: GAACACU (DNA:RNA)
RNA: B1 RNA with C25G, U26A, G27A, G28C
DNA 1: CAATCTGAATTCCGGTCTCCC
DNA 2: TGGTGGCTACGACGGGATT
B24: AGUUCUC (DNA:RNA)
RNA: B3 RNA with U25A, A26G, C27U, C28U, G29C
DNA 1: CAATCTGAATTCCGGTCTCCC
DNA 2: TGGTGGCTACGACGGGATT
B25: CUCUCGG (DNA:RNA)
RNA: B1 RNA with G27C, G28U, A29C, C30G, U31G
DNA 1: CAATCTGAATTCCGGTCTCCC
DNA 2: TGGTGGCTACGACGGGATT
B26: GAGGGCA (DNA:RNA)
RNA: B1 RNA with C25G, U26A, A29G, U31A
DNA 1: CAATCTGAATTCCGGTCTCCC
DNA 2: TGGTGGCTACGACGGGATT
B27: UGCCCGG (DNA:RNA)
RNA: B3 RNA with A26G, G29C, U30G, C31G
DNA 1: CAATCTGAATTCCGGTCTCCC
DNA 2: TGGTGGCTACGACGGGATT
B28: ACGCUGC (DNA:RNA)
RNA: B3 RNA with U25A, A26C, C27G, G29U, U30G
DNA 1: CAATCTGAATTCCGGTCTCCC
DNA 2: TGGTGGCTACGACGGGATT
B29: UGCACGC (DNA:RNA)
RNA: B3 RNA with A26G, C28A, G29C, U30G
DNA 1: CAATCTGAATTCCGGTCTCCC
DNA 2: TGGTGGCTACGACGGGATT
B30: UGCACAA (DNA:RNA)
RNA: B3 RNA with A26G, C28A, G29C, U30A, C31A
DNA 1: CAATCTGAATTCCGGTCTCCC
DNA 2: TGGTGGCTACGACGGGATT
B31: UGCACCA (DNA:RNA)
RNA: B3 RNA with A26G, C28A, G29C, U30C, C31A
DNA 1: CAATCTGAATTCCGGTCTCCC
DNA 2: TGGTGGCTACGACGGGATT
B32: ACCACGG (DNA:RNA)
RNA: B3 RNA with U25A, A26C, C28A, G29C, U30G, C31G
DNA 1: CAATCTGAATTCCGGTCTCCC
DNA 2: TGGTGGCTACGACGGGATT
B33: UGCACGA (DNA:RNA)
RNA: B3 RNA with A26G, C28A, G29C, U30G, C31A
DNA 1: CAATCTGAATTCCGGTCTCCC
DNA 2: TGGTGGCTACGACGGGATT
B34: UGCACGG (DNA:RNA)
RNA: B3 RNA with A26G, C28A, G29C, U30G, C31G
DNA 1: CAATCTGAATTCCGGTCTCCC
DNA 2: TGGTGGCTACGACGGGATT
B35: UGUCUGC (DNA:RNA)
RNA: B3 RNA with A26G, C27U, G29U, U30G
DNA 1: CAATCTGAATTCCGGTCTCCC
DNA 2: TGGTGGCTACGACGGGATT

Each binder was assayed against T1, RBFOX1 RRM (assay: EMSA; HiTS-Eq, 1 nM pool, 10 min; buffer printed only for the single-RNA assays: 10 mM Tris pH 7.5, 150 mM NaCl, 3.4 mM EDTA, 0.001% NP-40, 30 C). Settings: tags: His6 N-terminal (pET28a); label: 5' 32P.
In short: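 Purified RbFox RRM, wild type or mutant, was incubated for 10 min in 50 µL with 1 nM of a 5′-radiolabelled RNA pool carrying 7 randomized nucleotides, whose flanks were annealed to DNA oligonucleotides, over a series of increasing protein concentrations. Unbound RNA was resolved on 8% native PAGE, cut out, reverse-transcribed, barcoded by PCR and sequenced on an Illumina HiSeq 2500. Relative association constants were derived from changes in read counts for each RNA species versus the control reaction and normalised to the cognate motif.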

Q: How did the binding signal turn out when B1 was run?
A: 0.00842 KA relative to UGCAUGU

Q: For B2, which binding signal is on record?
A: 0.00711 KA relative to UGCAUGU

Q: For B3, which binding signal is on record?
A: 0.0072 KA relative to UGCAUGU

Q: How did the binding signal turn out when B4 was run?
A: 0.00217 KA relative to UGCAUGU

Q: For B5, which binding signal is on record?
A: 0.0279 KA relative to UGCAUGU

Q: Which binding signal does the source give for B6 here?
A: 0.0139 KA relative to UGCAUGU

Q: With B7 as the binder, how does the binding signal read?
A: 0.0102 KA relative to UGCAUGU

Q: Which binding signal does the source give for B8 here?
A: 0.0403 KA relative to UGCAUGU

Q: Which binding signal does the source give for B9 here?
A: 0.0191 KA relative to UGCAUGU

Q: Which binding signal does the source give for B10 here?
A: 0.0198 KA relative to UGCAUGU

Q: With B11 as the binder, how does the binding signal read?
A: 0.0481 KA relative to UGCAUGU

Q: Which binding signal does the source give for B12 here?
A: 0.0101 KA relative to UGCAUGU

Q: With B13 as the binder, how does the binding signal read?
A: 0.0124 KA relative to UGCAUGU

Q: For B14, which binding signal is on record?
A: 0.0118 KA relative to UGCAUGU

Q: How did the binding signal turn out when B15 was run?
A: 0.0447 KA relative to UGCAUGU

Q: With B16 as the binder, how does the binding signal read?
A: 0.00858 KA relative to UGCAUGU

Q: B17 was tested. Which binding signal did it give?
A: 0.0408 KA relative to UGCAUGU

Q: How did the binding signal turn out when B18 was run?
A: 0.0102 KA relative to UGCAUGU

Q: B19 was tested. Which binding signal did it give?
A: 0.0038 KA relative to UGCAUGU

Q: For B20, which binding signal is on record?
A: 0.00293 KA relative to UGCAUGU

Q: With B21 as the binder, how does the binding signal read?
A: 0.0153 KA relative to UGCAUGU

Q: How did the binding signal turn out when B22 was run?
A: 0.000474 KA relative to UGCAUGU

Q: For B23, which binding signal is on record?
A: 0.00588 KA relative to UGCAUGU

Q: For B24, which binding signal is on record?
A: 0.0138 KA relative to UGCAUGU

Q: B25 was tested. Which binding signal did it give?
A: 0.0101 KA relative to UGCAUGU

Q: Which binding signal does the source give for B26 here?
A: 0.0138 KA relative to UGCAUGU

Q: For B27, which binding signal is on record?
A: 0.0184 KA relative to UGCAUGU

Q: B28 was tested. Which binding signal did it give?
A: 0.0121 KA relative to UGCAUGU

Q: B29 was tested. Which binding signal did it give?
A: 0.252 KA relative to UGCAUGU

Q: With B30 as the binder, how does the binding signal read?
A: 0.00911 KA relative to UGCAUGU

Q: With B31 as the binder, how does the binding signal read?
A: 0.00925 KA relative to UGCAUGU

Q: For B32, which binding signal is on record?
A: 0.0054 KA relative to UGCAUGU

Q: Which binding signal does the source give for B33 here?
A: 0.0767 KA relative to UGCAUGU

Q: How did the binding signal turn out when B34 was run?
A: 0.077 KA relative to UGCAUGU

Q: For B35, which binding signal is on record?
A: 0.0316 KA relative to UGCAUGU
